# Laboratory results: PubChem BioAssay (EPA / NIEHS)
# Several values for one entry are separate records, joined by “and”; a condition that tells them apart may be missing. Equal values may be shown once. The source holds several records for some structures; these can differ, active in one and inactive in another. Activity calls are given as the source filed them. How the source made its calls: active means hit-call score of the fitted dose curve at least 0.9, where 1 is the maximum; inactive means score below 0.9.
# Columns and labels:
# [1] = ATG_GLI_CIS: Attagene CIS-FACTORIAL HepG2 Assay for human Zinc Finger Protein GLI1 (AID 2282945); conditions: HepG2, Attagene cis-factorial reporter mRNA, GLI element; actives raise or lower the signal
# How it was run: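 Bidirectional curve fits relative to DMSO, using reporter mRNA levels from RT-PCR plus capillary electrophoresis. Cells were HepG2 transiently carrying cis-regulated reporter constructs, harvested 24 h after dosing.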
# [2] = ATG_ISRE_CIS: Attagene CIS-FACTORIAL HepG2 Assay for human Interferon Regulatory Factor 1 (IRF1) binding to an Interferon-Stimulated Response Element (ISRE) (AID 2282948); conditions: HepG2 ISRE cis-reporter (Attagene), mRNA transcription readout; actives raise or lower the signal
# How it was run: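 Signal reflects induction or loss of ISRE-linked reporter mRNA in transiently transfected HepG2 cells after a 24 h treatment, detected by fluorescent RT-PCR fragments on capillary electrophoresis and normalised to DMSO.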
# [3] = ATG_M_32_CIS: Attagene CIS-FACTORIAL HepG2 Assay for M32 Transcription Factor (Internal Marker) (AID 2282949); conditions: HepG2 Attagene cis-factorial M32 reporter, mRNA; actives raise or lower the signal;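 further: background control marker of the multiplexed CIS panel rather than a real target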
# How it was run: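 HepG2 transfectants (cis-regulated reporter transcription units) dosed 24 h. Reporter mRNA by RT-PCR plus CE, analysed as gain or loss relative to DMSO.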
# [4] = ATG_M_06_CIS: Attagene CIS-FACTORIAL HepG2 Assay for M06 Transcription Factor (Internal Marker) (AID 2282950); conditions: HepG2 Attagene CIS-FACTORIAL M06 internal marker reporter; actives raise or lower the signal
# How it was run: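 Cells (HepG2, transiently carrying cis-driven reporter units) receive chemical for 24 h before RNA isolation. Reporter cDNA is PCR-amplified, FAM-labelled by primer extension, HpaI-digested and sized on a capillary analyser.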
# [5] = molecular target: Hypoxia-inducible factor 1-alpha (Homo sapiens) (UniProt Q16665); experiment: ATG_HIF1a_CIS: Attagene CIS-FACTORIAL HepG2 Assay for human Hypoxia Inducible Factor 1 (HIF1A) (AID 2282951); conditions: HepG2 Attagene cis-factorial HIF1a reporter transcription; actives raise or lower the signal
# How it was run: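 Endogenous-TF cis reporter readout, human HepG2 cells, 24 h incubation; mRNA detected via RT-PCR and capillary electrophoresis fluorescence; DMSO-normalised bidirectional fitting.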
# [6] = molecular target: Heat shock factor protein 1 (Homo sapiens) (UniProt Q00613); experiment: ATG_HSE_CIS: Attagene CIS-FACTORIAL HepG2 Assay for human Heat Shock Transcription Factor 1 (HSE) (AID 2282953); conditions: HepG2 HSE cis-reporter, Attagene RNA transcription; actives raise or lower the signal
# How it was run: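 Liver-derived HepG2 cells carry transiently introduced multiple reporter units governed by cis promoters. Reporter RNA measured 24 h post-dose through reverse transcription, PCR amplification, fluorescent labelling and capillary electrophoresis, normalised to DMSO.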
# [7] = ATG_MRE_CIS: Attagene CIS-FACTORIAL HepG2 Assay for human Metal Responsive Element (MRE) (AID 2282954); conditions: HepG2 MRE cis-reporter transcription, Attagene multiplex; actives raise or lower the signal
# How it was run: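 Endogenous MRE-dependent transcription read as reporter mRNA in transiently transfected human HepG2 cells at 24 h. RNA reverse-transcribed, PCR-amplified, labelled and resolved by capillary electrophoresis; gain or loss relative to DMSO.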
# [8] = ATG_PBREM_CIS: Attagene CIS-FACTORIAL HepG2 Assay for human Phenobarbital-responsive Enhancer Module (PBREM) (AID 2282955); conditions: HepG2 PBREM cis-reporter, Attagene multiplexed transcription; actives raise or lower the signal
# How it was run: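 Readout: reporter mRNA, fluorescent RT-PCR fragments separated by capillary electrophoresis. System: HepG2 transiently transfected with cis-regulated reporter units. Exposure: 24 h. Analysis: bidirectional, DMSO baseline.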
# [9] = molecular target: Paired box protein Pax-6 (Homo sapiens) (UniProt P26367); experiment: ATG_Pax6_CIS: Attagene CIS-FACTORIAL HepG2 Assay for human Paired Box 6 (PAX6) (AID 2282956); conditions: HepG2 CIS-FACTORIAL PAX6 reporter transcription, RNA readout; actives raise or lower the signal
# How it was run: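 Values derive from bidirectional curve fitting of reporter mRNA signal relative to DMSO. HepG2 cells bearing transfected cis-regulated MRTUs were exposed for 24 h; transcripts were read by RT-PCR and capillary electrophoresis.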
# [10] = ATG_PXRE_CIS: Attagene CIS-FACTORIAL HepG2 Assay for human Pregnane X Receptor Element (PXRE) (AID 2282957); conditions: HepG2 Attagene CIS-FACTORIAL PXRE reporter, mRNA; actives raise or lower the signal
# How it was run: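 Endogenous transcription factor activity in HepG2 was gauged through induction of reporter mRNA driven by a cis-regulating promoter element, sampled 24 h post-treatment. Activity was fitted in both directions against DMSO negative control.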
# [11] = ATG_PPRE_CIS: Attagene CIS-FACTORIAL HepG2 Assay for human Peroxisome Proliferator-activated Response Element (PPRE) (AID 2282958); conditions: HepG2 PPRE cis-element reporter, Attagene transcription factor profiling; actives raise or lower the signal
# How it was run: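 After human HepG2 hepatoma cells were transiently transfected with cis-promoter reporter constructs, they were exposed to test chemicals for 24 hours. Reporter RNA was then reverse-transcribed, PCR-amplified, FAM-labeled, HpaI-digested and quantified by capillary electrophoresis.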
# [12] = ATG_RORE_CIS: Attagene CIS-FACTORIAL HepG2 Assay for human RAR-related Orphan Receptor Element (RORE) (AID 2282959); conditions: HepG2 Attagene cis-factorial RORE reporter, mRNA; actives raise or lower the signal
# How it was run: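 Measured here: transcript induction of a cis-regulated reporter in HepG2 cells transiently transfected via FuGene 6. After 24 h, RNA was processed by RT-PCR and fluorescent capillary electrophoresis; DMSO defined baseline activity.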
# [13] = ATG_Sox_CIS: Attagene CIS-FACTORIAL HepG2 Assay for human SRY-box transcription factor (SOX) (AID 2282960); conditions: HepG2 Attagene cis-factorial SOX reporter, mRNA; actives raise or lower the signal
# How it was run: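 Using transiently transfected HepG2 cells, reporter transcription driven by cis elements was assessed 24 h after dosing. Signal was fluorescence of capillary-separated RT-PCR products, with DMSO defining baseline activity.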
# [14] = molecular target: Transcription factor Sp1 (Homo sapiens) (UniProt P08047); experiment: ATG_Sp1_CIS: Attagene CIS-FACTORIAL HepG2 Assay for human Specificity Protein 1 (Sp1) (AID 2282961); conditions: HepG2 Sp1 cis-reporter transcription, actives raise or lower the signal
# How it was run: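 After transient transfection of HepG2 cells with cis-promoter reporter units and 24 h chemical treatment, reporter transcripts were quantified by RT-PCR and capillary electrophoresis fluorescence. Gain- and loss-of-signal fitted against DMSO.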
# [15] = ATG_SREBP_CIS: Attagene CIS-FACTORIAL HepG2 Assay for human Sterol Regulatory Element Binding (SREBP) (AID 2282962); conditions: HepG2 Attagene cis-factorial SREBP reporter, mRNA; actives raise or lower the signal
# How it was run: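 Values derive from bidirectional curve fitting with DMSO as baseline. The underlying measurement is reporter mRNA from cis-element-regulated units in transiently transfected HepG2, quantified by RT-PCR and capillary electrophoresis after 24 h exposure.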
# [16] = molecular target: Signal transducer and activator of transcription 3 (Homo sapiens) (UniProt P40763); experiment: ATG_STAT3_CIS: Attagene CIS-FACTORIAL HepG2 Assay for human Signal Transducer and Activator of Transcription 3 (STAT3) (AID 2282963); conditions: HepG2, Attagene cis-factorial STAT3 reporter transcription; actives raise or lower the signal
# How it was run: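 Readout is reporter transcript quantified by RT-PCR and capillary electrophoresis, with 6-FAM primer extension and HpaI digestion. Total RNA is taken 24 h after dosing transiently transfected HepG2 carrying cis-regulated reporter units. Bidirectional fit against DMSO.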
# [17] = ATG_TA_CIS: Attagene CIS-FACTORIAL HepG2 Assay for human TA Basal Promoter (AID 2282964); conditions: HepG2 Attagene CIS-factorial TA basal promoter reporter; actives raise or lower the signal
# How it was run: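 Background internal-marker endpoint from a 52-component HepG2 cis-reporter panel. Cells treated 24 h; reporter transcripts quantified via RT-PCR and CE fluorescence against DMSO baseline.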
# [18] = molecular target: Hepatocyte nuclear factor 6 (Homo sapiens) (UniProt Q9UBC0); experiment: ATG_HNF6_CIS: Attagene CIS-FACTORIAL HepG2 Assay for human Hepatocyte Nuclear Factor 6 (HNF6) (AID 2282952); conditions: HepG2 Attagene cis-factorial HNF6 reporter transcription; actives raise or lower the signal
# How it was run: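 Endogenous transcription factor activity in human HepG2 liver cells was captured through cis-regulated reporter constructs. After 24 h treatment, reporter mRNA was measured by RT-PCR with capillary electrophoresis, and activity was fitted in both directions relative to DMSO.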
# [19] = molecular target: Bile acid receptor (Homo sapiens) (UniProt Q96RI1); experiment: ATG_IR1_CIS: Attagene CIS-FACTORIAL HepG2 Assay for human Nuclear Receptor Subfamily 1 Group H Member 4 (NR1H4), IR1 submotif (AID 2282946); conditions: IR1 reporter transcription, actives raise or lower the signal
# How it was run: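 HepG2 cells transiently transfected with multiplexed cis-element reporter units read endogenous transcription factor activity. After 24 h compound exposure, reporter mRNA was quantified by RT-PCR, fluorescent labelling, HpaI digestion and capillary electrophoresis; bidirectional fitting versus DMSO baseline.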
# [20] = ATG_GRE_CIS: Attagene CIS-FACTORIAL HepG2 Assay for human Glucocorticoid Response Elements (GRE) (AID 2282947); conditions: HepG2 GRE cis-reporter, Attagene multiplex mRNA; actives raise or lower the signal
# How it was run: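 Reporter transcripts read by RT-PCR with capillary electrophoresis fluorescence after a 24 h chemical exposure of HepG2 cells transiently transfected with multiple cis-element reporter units. Gain or loss fitted against DMSO.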
# Sequence of Hepatocyte nuclear factor 6 (Homo sapiens) (Q9UBC0 whole entry, looked up): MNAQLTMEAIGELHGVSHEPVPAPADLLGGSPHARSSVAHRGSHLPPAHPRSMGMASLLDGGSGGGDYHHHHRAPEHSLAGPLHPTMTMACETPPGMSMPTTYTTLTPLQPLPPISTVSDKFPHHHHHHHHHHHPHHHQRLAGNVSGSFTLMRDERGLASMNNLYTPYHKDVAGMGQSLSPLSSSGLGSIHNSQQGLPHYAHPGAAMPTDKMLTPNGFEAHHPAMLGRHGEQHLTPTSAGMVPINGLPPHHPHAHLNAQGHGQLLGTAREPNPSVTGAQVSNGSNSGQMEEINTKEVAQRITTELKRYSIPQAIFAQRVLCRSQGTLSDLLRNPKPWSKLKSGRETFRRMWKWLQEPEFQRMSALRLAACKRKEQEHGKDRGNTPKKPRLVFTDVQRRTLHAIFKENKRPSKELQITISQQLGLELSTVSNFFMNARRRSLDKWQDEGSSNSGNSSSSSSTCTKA
# Sequence of Signal transducer and activator of transcription 3 (Homo sapiens) (P40763 whole entry, looked up): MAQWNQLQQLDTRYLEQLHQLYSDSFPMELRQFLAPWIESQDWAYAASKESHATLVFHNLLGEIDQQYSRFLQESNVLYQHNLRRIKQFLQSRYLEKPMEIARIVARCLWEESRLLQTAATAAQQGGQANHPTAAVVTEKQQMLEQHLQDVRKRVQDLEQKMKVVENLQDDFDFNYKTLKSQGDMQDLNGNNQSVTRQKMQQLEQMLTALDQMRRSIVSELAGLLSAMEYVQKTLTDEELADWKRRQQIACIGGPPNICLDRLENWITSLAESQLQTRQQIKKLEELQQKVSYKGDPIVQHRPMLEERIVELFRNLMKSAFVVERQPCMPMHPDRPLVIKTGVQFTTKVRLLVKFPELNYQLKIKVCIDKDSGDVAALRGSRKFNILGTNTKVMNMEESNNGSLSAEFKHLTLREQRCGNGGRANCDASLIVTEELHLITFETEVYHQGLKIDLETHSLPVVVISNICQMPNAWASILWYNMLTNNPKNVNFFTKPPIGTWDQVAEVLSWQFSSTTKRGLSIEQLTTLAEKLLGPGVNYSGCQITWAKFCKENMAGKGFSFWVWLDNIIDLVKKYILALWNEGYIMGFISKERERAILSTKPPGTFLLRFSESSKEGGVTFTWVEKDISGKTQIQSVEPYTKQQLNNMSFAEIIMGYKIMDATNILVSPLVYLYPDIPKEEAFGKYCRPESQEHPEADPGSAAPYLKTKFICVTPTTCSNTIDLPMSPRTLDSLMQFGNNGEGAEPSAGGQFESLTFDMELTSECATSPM
# Sequence of Transcription factor Sp1 (Homo sapiens) (P08047 whole entry, looked up): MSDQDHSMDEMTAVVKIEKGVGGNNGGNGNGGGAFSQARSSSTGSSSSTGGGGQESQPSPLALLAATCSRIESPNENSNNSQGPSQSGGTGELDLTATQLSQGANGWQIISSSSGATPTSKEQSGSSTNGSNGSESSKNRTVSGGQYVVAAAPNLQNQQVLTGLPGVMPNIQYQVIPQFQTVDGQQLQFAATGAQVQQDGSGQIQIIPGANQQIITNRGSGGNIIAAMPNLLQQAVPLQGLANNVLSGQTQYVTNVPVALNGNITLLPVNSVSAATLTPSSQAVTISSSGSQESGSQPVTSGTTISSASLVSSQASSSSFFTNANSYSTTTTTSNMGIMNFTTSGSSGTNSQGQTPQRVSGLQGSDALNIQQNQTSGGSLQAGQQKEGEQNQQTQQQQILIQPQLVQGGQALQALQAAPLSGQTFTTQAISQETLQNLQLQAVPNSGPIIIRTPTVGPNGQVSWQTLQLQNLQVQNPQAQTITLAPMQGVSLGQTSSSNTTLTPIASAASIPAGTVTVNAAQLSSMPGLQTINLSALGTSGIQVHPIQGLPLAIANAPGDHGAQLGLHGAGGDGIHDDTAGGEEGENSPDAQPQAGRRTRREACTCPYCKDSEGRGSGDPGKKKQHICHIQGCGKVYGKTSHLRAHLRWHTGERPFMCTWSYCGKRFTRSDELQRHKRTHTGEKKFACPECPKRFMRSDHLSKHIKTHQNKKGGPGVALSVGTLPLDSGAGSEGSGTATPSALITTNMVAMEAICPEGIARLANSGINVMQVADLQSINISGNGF
# Sequence of Heat shock factor protein 1 (Homo sapiens) (Q00613 whole entry, looked up): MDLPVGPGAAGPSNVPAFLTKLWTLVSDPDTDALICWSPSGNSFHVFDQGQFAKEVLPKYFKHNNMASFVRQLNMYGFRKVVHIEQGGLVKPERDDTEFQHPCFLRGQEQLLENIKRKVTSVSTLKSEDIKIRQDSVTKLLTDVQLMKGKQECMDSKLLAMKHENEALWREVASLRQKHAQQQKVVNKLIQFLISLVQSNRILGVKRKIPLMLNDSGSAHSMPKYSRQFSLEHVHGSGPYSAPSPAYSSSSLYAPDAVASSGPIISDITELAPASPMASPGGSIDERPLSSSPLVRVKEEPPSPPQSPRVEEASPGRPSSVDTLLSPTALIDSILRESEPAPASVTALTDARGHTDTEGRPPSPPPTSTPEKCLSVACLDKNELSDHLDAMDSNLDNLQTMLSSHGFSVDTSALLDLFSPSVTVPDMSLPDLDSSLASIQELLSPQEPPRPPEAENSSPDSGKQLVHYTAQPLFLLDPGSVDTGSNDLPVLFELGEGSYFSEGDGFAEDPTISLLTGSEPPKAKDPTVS
# Sequence of Hypoxia-inducible factor 1-alpha (Homo sapiens) (Q16665 whole entry, looked up): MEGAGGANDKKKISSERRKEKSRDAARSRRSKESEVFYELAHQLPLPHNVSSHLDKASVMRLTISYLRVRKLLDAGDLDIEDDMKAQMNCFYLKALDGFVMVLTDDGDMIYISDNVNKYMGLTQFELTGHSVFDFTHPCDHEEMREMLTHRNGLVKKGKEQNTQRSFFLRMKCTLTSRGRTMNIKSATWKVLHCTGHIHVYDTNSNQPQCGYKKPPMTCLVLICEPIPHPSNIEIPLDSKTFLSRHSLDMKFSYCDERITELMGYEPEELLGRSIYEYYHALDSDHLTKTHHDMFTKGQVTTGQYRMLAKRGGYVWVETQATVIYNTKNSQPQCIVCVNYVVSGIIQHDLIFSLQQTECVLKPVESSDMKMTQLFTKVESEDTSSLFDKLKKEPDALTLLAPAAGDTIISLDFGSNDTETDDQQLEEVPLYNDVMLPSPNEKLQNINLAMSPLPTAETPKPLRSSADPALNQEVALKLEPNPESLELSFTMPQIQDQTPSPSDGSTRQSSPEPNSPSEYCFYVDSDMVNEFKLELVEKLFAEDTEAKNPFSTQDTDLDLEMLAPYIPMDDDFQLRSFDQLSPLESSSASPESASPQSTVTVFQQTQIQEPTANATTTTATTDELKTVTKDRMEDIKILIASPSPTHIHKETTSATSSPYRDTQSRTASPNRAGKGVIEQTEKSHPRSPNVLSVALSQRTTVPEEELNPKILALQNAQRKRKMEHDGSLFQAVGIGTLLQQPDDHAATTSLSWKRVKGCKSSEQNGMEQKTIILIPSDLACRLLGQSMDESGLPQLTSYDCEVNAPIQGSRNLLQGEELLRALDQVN
# Sequence of Bile acid receptor (Homo sapiens) (Q96RI1 whole entry, looked up): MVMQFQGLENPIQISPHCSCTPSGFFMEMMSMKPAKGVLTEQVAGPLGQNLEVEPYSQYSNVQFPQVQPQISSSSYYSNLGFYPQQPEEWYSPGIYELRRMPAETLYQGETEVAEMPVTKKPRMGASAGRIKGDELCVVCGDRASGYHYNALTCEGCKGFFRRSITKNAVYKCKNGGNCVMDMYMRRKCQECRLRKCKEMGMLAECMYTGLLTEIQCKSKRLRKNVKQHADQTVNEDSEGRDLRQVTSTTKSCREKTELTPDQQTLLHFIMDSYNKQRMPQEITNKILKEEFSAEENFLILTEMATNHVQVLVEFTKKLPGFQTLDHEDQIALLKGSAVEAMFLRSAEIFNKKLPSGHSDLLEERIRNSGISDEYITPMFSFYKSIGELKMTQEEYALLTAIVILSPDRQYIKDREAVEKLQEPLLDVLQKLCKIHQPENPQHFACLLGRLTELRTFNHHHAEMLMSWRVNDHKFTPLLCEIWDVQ
# Sequence of Paired box protein Pax-6 (Homo sapiens) (P26367 whole entry, looked up): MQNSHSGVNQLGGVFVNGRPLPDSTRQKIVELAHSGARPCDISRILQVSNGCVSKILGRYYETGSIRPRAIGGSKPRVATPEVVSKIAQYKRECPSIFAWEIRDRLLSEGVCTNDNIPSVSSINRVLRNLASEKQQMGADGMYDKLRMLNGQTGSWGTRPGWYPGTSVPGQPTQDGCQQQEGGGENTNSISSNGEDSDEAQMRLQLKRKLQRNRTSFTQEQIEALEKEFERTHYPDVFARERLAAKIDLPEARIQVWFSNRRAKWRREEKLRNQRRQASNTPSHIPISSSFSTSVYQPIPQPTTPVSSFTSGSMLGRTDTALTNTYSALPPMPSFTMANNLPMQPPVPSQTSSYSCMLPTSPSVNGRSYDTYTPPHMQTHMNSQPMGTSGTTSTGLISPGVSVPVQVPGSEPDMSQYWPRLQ
smiles,measurement,setting,value
COCCOCCO,outcome,[1],inactive
same,outcome,[2],inactive
same,outcome,[3],inactive
same,outcome,[4],inactive
same,outcome,[5],inactive
same,outcome,[6],inactive
same,outcome,[7],inactive
same,outcome,[8],inactive
same,outcome,[9],inactive
same,outcome,[10],inactive
same,outcome,[11],inactive
same,outcome,[12],inactive
same,outcome,[13],inactive
same,outcome,[14],inactive
same,outcome,[15],inactive
same,outcome,[16],inactive
same,outcome,[17],inactive
CCCN(CCC)c1c([N+](=O)[O-])cc(C(C)C)cc1[N+](=O)[O-],outcome,[1],inactive
same,outcome,[2],inactive
same,outcome,[3],inactive
same,outcome,[4],inactive
same,outcome,[5],inactive
same,outcome,[18],inactive
same,outcome,[6],inactive
same,outcome,[7],inactive
same,outcome,[8],inactive
same,outcome,[9],inactive
same,AC50,[10],1.08 µM (active)
same,outcome,[11],inactive
same,outcome,[12],inactive
same,outcome,[13],inactive
same,outcome,[14],inactive
same,outcome,[15],inactive
same,outcome,[16],inactive
same,outcome,[17],inactive
CC(C)(C)c1ccc(O)cc1,outcome,[1],inactive
same,outcome,[2],inactive
same,outcome,[3],inactive
same,outcome,[4],inactive
same,AC50,[5],76.7 µM (active)
same,outcome,[6],inactive
same,AC50,[7],164 µM (active)
same,AC50,[9],174 µM (active)
same,AC50,[10],26 µM (active)
same,outcome,[12],inactive
same,AC50,[13],175 µM (active)
same,AC50,[14],175 µM (active)
same,AC50,[15],26.8 µM (active)
same,outcome,[16],inactive
same,outcome,[17],inactive
O=C(O)C1C(C(=O)O)C2(Cl)C(Cl)=C(Cl)C1(Cl)C2(Cl)Cl (centres undefined),outcome,[1],inactive
same,outcome,[19],inactive
same,outcome,[20],inactive
same,outcome,[2],inactive
same,outcome,[3],inactive
same,outcome,[4],inactive
same,outcome,[18],inactive
same,outcome,[6],inactive
same,outcome,[7],inactive
same,outcome,[9],inactive
same,outcome,[10],inactive
same,outcome,[12],inactive
same,outcome,[13],inactive
same,outcome,[14],inactive
same,outcome,[15],inactive
same,outcome,[16],inactive
same,outcome,[17],inactive
O=P1(N(CCCl)CCCl)NCCCO1 (centres undefined),outcome,[1],inactive
same,outcome,[19],inactive
same,outcome,[20],inactive
same,outcome,[2],inactive
same,outcome,[3],inactive
same,outcome,[4],inactive
same,outcome,[18],inactive
same,outcome,[6],inactive
same,outcome,[7],inactive
same,outcome,[8],inactive
same,outcome,[9],inactive
same,outcome,[10],inactive
same,outcome,[11],inactive
same,outcome,[12],inactive
same,outcome,[13],inactive
same,outcome,[14],inactive
same,outcome,[15],inactive
same,outcome,[16],inactive
same,outcome,[17],inactive
CCCCCCCc1ccc(O)cc1,outcome,[1],inactive
same,outcome,[20],inactive
same,outcome,[2],inactive
same,outcome,[3],inactive
same,outcome,[4],inactive
same,outcome,[5],inactive
same,outcome,[6],inactive
same,outcome,[7],inactive
same,outcome,[9],inactive
same,AC50,[10],8.05 µM (active) and 14.2 µM (active) and 16.6 µM (active)
same,outcome,[10],inactive
same,outcome,[11],inactive
same,outcome,[12],inactive
same,outcome,[13],inactive
same,outcome,[14],inactive
same,outcome,[15],inactive
same,outcome,[16],inactive
same,outcome,[17],inactive
[N-]=[N+]=[N-],outcome,[1],inactive
same,outcome,[20],inactive
same,outcome,[2],inactive
same,outcome,[3],inactive
same,outcome,[4],inactive
same,outcome,[5],inactive
same,outcome,[6],inactive
same,outcome,[7],inactive
same,outcome,[9],inactive
same,outcome,[10],inactive
same,outcome,[11],inactive
same,outcome,[12],inactive
same,outcome,[13],inactive
same,outcome,[14],inactive
same,outcome,[15],inactive
same,outcome,[16],inactive
same,outcome,[17],inactive
O=[N+]([O-])c1cc(Cl)ccc1Cl,outcome,[1],inactive
same,outcome,[19],inactive
same,outcome,[20],inactive
same,outcome,[2],inactive
same,outcome,[3],inactive
same,outcome,[4],inactive
same,outcome,[5],inactive
same,outcome,[6],inactive
same,outcome,[7],inactive
same,outcome,[9],inactive
same,AC50,[10],56.2 µM (active)
same,outcome,[11],inactive
same,outcome,[12],inactive
same,outcome,[13],inactive
same,outcome,[14],inactive
same,outcome,[15],inactive
same,outcome,[16],inactive
same,outcome,[17],inactive
